KCNQ2 block = KCNQ2 (rat) channel inhibition; B-score at 10 µM; O88943; AID 2156; actives 1.1% (n = 310,000); CHO-K1 KCNQ2, FluxOR thallium flux, 20 min; active compounds read low;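 active = fluorescence ratio B-score at most minus 3 library SDs, with starting brightness B-score within 2 library SDs, cut at about -5.5 in these data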
Target sequence (O88943 whole entry, looked up): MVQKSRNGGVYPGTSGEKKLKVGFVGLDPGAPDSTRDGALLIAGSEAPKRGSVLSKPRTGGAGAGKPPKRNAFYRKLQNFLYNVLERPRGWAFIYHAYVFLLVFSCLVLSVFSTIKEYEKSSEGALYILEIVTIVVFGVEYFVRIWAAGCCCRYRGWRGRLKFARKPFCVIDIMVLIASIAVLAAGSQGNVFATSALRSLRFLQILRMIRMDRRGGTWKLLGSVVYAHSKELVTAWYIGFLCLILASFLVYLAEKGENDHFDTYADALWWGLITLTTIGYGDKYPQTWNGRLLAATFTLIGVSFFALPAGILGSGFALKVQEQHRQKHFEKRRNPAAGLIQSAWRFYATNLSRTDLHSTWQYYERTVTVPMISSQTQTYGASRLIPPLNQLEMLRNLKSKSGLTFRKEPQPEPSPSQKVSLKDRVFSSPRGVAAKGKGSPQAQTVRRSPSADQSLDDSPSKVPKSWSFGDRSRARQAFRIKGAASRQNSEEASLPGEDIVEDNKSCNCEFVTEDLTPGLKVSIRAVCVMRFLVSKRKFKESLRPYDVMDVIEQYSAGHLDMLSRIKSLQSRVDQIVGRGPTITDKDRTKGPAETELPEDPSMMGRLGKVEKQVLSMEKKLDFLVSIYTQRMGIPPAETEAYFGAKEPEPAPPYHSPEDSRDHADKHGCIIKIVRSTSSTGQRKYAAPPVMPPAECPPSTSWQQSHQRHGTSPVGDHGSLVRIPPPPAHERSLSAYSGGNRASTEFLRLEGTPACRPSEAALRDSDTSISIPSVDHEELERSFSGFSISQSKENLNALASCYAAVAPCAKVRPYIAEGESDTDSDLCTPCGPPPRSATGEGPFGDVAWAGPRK
KCNQ2 enhance = potentiators of rat KCNQ2 potassium channel; CHO-K1 KCNQ2, FluxOR thallium flux fluorescence; active compounds read high; B-score at 10 µM; actives 0.54% (n = 310,000); AID 2239;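 active = fluorescence ratio B-score at least 3 SD of library B-scores, with initial fluorescence B-score within 3 of them, cut at about 5.3 in these data; same plate scores as AID 2156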;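 note: B-score of peak minus minimum over baseline fluorescence ratio after K+ and Tl+ stimulus; positive B-score means potentiation of KCNQ2 with more thallium influx and brighter signal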
KCNQ2 inh conf = confirmation of rat KCNQ2 potassium channel inhibitors; shares compounds with KCNQ2 block; KCNQ2-expressing cells, thallium flux, inhibition; active compounds read low; activity change, negative = inhibition, % at 10 µM; actives 57% (n = 1,000); AID 493025;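 note: 0% = vehicle wells and values are ratio percent relative to vehicle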
KCNQ1 spec = human KCNQ1 activity in KCNQ2 inhibitor specificity screen; shares compounds with KCNQ2 block; KCNQ1-expressing cells, FluxOR thallium flux fluorescence; active compounds read low; activity change, negative = inhibition, % at 10 µM; actives 15% (n = 1,000); AID 493026;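 active = activity change at least 3 SD of negative controls below their mean in both duplicate wells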;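 note: CHO cells stably transfected with KCNQ1 and depolarized by potassium stimulus; peak minus minimum fluorescence over baseline after thallium addition; 0% = vehicle negative control and -100% = blank without thallium stimulus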
CHO Tl ctr = activity in parental CHO cells lacking KCNQ2; activity change, % at 10 µM; actives 14% (n = 1,000); thallium flux counter-screen; active compounds read low; AID 493029; shares compounds with KCNQ2 block;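 note: 0% = vehicle negative controls with stimulus buffer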
KCNQ2 inh confirm = rat KCNQ2 inhibition confirmed by electrophysiology; shares compounds with KCNQ2 block; KCNQ2-expressing cells, automated patch clamp current; calls only at 10 µM; actives 49% (n = 550)
* marks the source's active call; other numbers are inactive results; i = inactive; . = not tested or not shown; + = active, no number. Most compounds without a hit are left out; they make up all but 1.6% or so of the library. Unless noted, the rule behind the calls is not given here.

SMILES	KCNQ2 block	KCNQ2 enhance	KCNQ2 inh conf	KCNQ1 spec	CHO Tl ctr	others
CCOc1cc(CNc2cccc3ccccc23)cc(Br)c1OCC(=O)NC(C)(C)C	-6.85*	-6.85	i	i	i
Cc1ccc(NC(=O)NC2CCCc3ccccc32)cc1 (configuration not stated)	-5.78*	-5.78	.	.	.
Clc1ccc(OCCOCCN2CCc3ccccc3C2)c(Cl)c1	i	.	.	.	.
CC(C)(C)NC(=O)NC(=O)CN1C(=O)NC(c2ccccc2)(c2ccccc2)C1=O	i	.	.	.	.
Cc1c(C)n(C(=O)CN2CCN(c3ccccc3)CC2)c2ccccc12	-7.82*	-7.82	i	i	i
CC(C)=CCc1cc(-c2oc3cc(O)cc(O)c3c(=O)c2O)ccc1O	i	2.36	.	.	.
O=C(COc1ccc(Cl)cc1Cl)NCCCCc1ccccc1	-7.79*	-7.79	i	i	i
Cc1ccc(C(=O)N/C(=C\c2cccs2)C(=O)NCCCN2CCOCC2)cc1	i	1.19	.	.	.
Cc1ccc(/C=C2/Sc3ccc(C(=O)NCCN4CCOCC4)cc3NC2=O)cc1	i	.	.	.	.
Brc1cccc(C=Nc2cccc3ncccc23)c1	i	0.34	.	.	.
Cc1cc(C)cc(OCCCCn2cncn2)c1	i	0.69	.	.	.
O=C(Nc1sc2c(c1C(=O)O)CCC2)C(=O)N1CCOCC1	i	0.12	.	.	.
O=C(NNS(=O)(=O)c1ccc([N+](=O)[O-])cc1)c1cnn(-c2ccccc2)c1-n1cccc1	i	.	.	.	.
O=C(CN(C(=O)CCC(=O)Nc1ccccn1)c1ccc2c(c1)OCO2)NCc1ccc(F)cc1	i	0.9	.	.	.
CC(c1ccccc1)N(CCC(c1ccccc1)C1CCOC(C)(C)C1)C(=O)c1ccco1 (configuration not stated)	i	.	.	.	.
CC(C)NC(=O)c1ccc2c(c1)N(Cc1ccccc1)C(=O)C(C)(C)O2	i	0.11	.	.	.
Cc1ccc(CN2CCN(C/C(Cl)=C/c3ccccc3)CC2CCO)o1 (configuration not stated)	i	1.4	.	.	.
Cc1cc(OCC(=O)NCC(c2cccs2)N2CCOCC2)ccc1C(C)C (configuration not stated)	i	.	.	.	.
NC(=NCCc1c[nH]c2ccccc12)NS(=O)(=O)c1ccc(F)cc1	i	0.95	.	.	.
O=C(CCNS(=O)(=O)c1cccc2nonc12)NC1CCCCC1	i	0.78	.	.	.
C=CCNC(=O)c1c2c(nc3ccccc13)-c1ccccc1CC2	-7.64*	-7.64	i	i	i
COc1ccc(S(N)(=O)=O)cc1C(N)=O	i	0.03	.	.	.
CSc1ccc(/C=C(/NC(=O)c2ccccc2)C(=O)NCCN2CCOCC2)cc1	i	0.15	.	.	.
CCN1C(=O)/C(=C/N(C(C)=O)c2ccccc2)N(c2ccccc2)C1=S	-9.58*	-9.58	i	i	i
O=C(CC(Cc1ccccc1)c1ccco1)NC1CCCCC1 (configuration not stated)	i	.	.	.	.
SMILES	KCNQ2 block	KCNQ2 enhance	KCNQ2 inh conf	KCNQ1 spec	CHO Tl ctr	others
Cc1cccc(-n2ncc3c2CCCC3NC(=O)C2(C(N)=O)CC2)c1C (configuration not stated)	i	0.59	.	.	.
N#Cc1cc(-c2ccccc2)cnc1Sc1ccc(Cl)cc1	-6.81*	-6.81	i	i	i
O=C(Nc1ccccc1N1CCOCC1)c1cc2ccccc2o1	i	.	.	.	.
COc1ccccc1CNC(=O)COC(=O)c1ccc(C)c(S(=O)(=O)N2CCCCC2)c1	-8.44*	-8.44	-36.0%*	-39.0%*	-25.5%*	KCNQ2 inh confirm=+
C=CCN1C(=O)c2ccc(C(=O)N(C)CC(=O)Nc3ccc(Br)cc3C)cc2C1=O	i	0.32	.	.	.
Cn1cc(SCC(=O)N2CCOCC2)c2ccccc21	i	.	.	.	.
Cc1cccc(N2CCN(C(=O)C(Cc3ccccc3)n3cccc3)CC2)c1C (configuration not stated)	-13*	-13	-43.0%*	-34.5%*	-31.0%*	KCNQ2 inh confirm=i
Clc1ccc(/C=N/NC(=Nc2ccccc2)c2ccccn2)c(Cl)c1	-8.19*	-8.19	-27.5%*	i	i	KCNQ2 inh confirm=+
O=C(Nc1ccccc1)C1=C[C@@H](c2coc3ccccc3c2=O)C[C@@H](OCc2ccc(CO)cc2)O1	i	0.81	.	.	.
O=[N+]([O-])c1ccc(C2CCCC/C2=N/OCc2ccccc2F)c([N+](=O)[O-])c1 (configuration not stated)	-10.1*	-10.1	-36.0%*	i	i	KCNQ2 inh confirm=i
CC1CCCC(NC(=O)CCC(=O)N2CCOc3ccccc32)C1C (configuration not stated)	i	.	.	.	.
CCOC(=O)c1c(NC(=O)CCc2ccc(CC)o2)sc(C)c1C	-8.2*	-8.2	i	i	i
COC(=O)C1CCN(C(=O)COC(=O)c2cc(-c3cccs3)nn2-c2ccccc2)CC1	i	0.05	.	.	.
Cc1oc(-c2cccc(Cl)c2)nc1CS(=O)(=O)CC(=O)NC1CCCC1	i	.	.	.	.
Cc1ccccc1C(=NC(=O)c1ccccc1)c1ccccc1	-8.46*	-8.46	-28.5%*	i	i	KCNQ2 inh confirm=+
CC(OC(=O)Cn1[nH]c(=O)c2ccccc2c1=O)C(=O)c1ccccc1 (configuration not stated)	i	.	.	.	.
Clc1ccc(COn2c(-c3ccccc3)nc3ccccc32)cc1	-14.5*	-14.5	i	i	i
CCn1c(C(=O)N2CCc3ccccc3C2)cc2oc3ccccc3c21	-6.82*	-6.82	-44.5%*	-52.0%*	-43.5%*
N#C/C(=C/c1ccc(N2CCCCCC2)o1)c1ccc(Cl)cc1	-8.38*	-8.38	-31.0%*	-28.0%*	-22.5%*	KCNQ2 inh confirm=i
Oc1ccc(Br)cc1-c1cc(-c2ccco2)[nH]n1	i	.	.	.	.
Cc1ccc(C2(O)CN(c3ccccc3)C3=[N+]2CCS3)cc1 (configuration not stated)	i	.	.	.	.
COc1ccc(C2CC(c3ccccc3)Nc3nc(NC(=O)c4cccs4)nn32)cc1 (configuration not stated)	i	0.27	.	.	.
O=C(COC(=O)c1ccccc1C(=O)c1ccc(Cl)cc1)NC(c1ccccc1)c1ccccc1	-8.73*	-8.73	i	i	i
COc1ccc(C)cc1NC(=O)C(=O)NCc1ccncc1	i	1.2	.	.	.
O=C(NCCO)C(=O)c1c(-c2ccc(Cl)cc2)cc2ccccn12	i	.	.	.	.
COc1ccc(Cl)cc1-c1nc(-c2ccc(NC(=O)c3cccs3)cc2)no1	i	.	.	.	.
COc1ccc(C2CC(=O)C=C(NCc3ccc4c(c3)OCO4)C2)cc1 (configuration not stated)	i	.	.	.	.
Cc1ccc(NC(=S)N2CCC(NC(=O)c3ccc(C)cc3)CC2)cc1	i	.	.	.	.
CC(C)c1c(C(=O)N/N=C2\CCc3ccccc32)nnn1-c1nonc1N	i	1	.	.	.

Screening data: PubChem, Johns Hopkins Ion Channel Center
